High-throughput results deposited in PubChem by National Center for Advancing Translational Sciences (NCATS).
PINK1 modulator = modulators of PINK1 expression; PINK1 immunofluorescence, high-content cytometry, 24 h; Potency, µM (series often up to 76.6 µM), most hits filed as activators; 410,000 compounds, 0.2% hits; active = well fitted activation curve with a large enough effect; inconclusive = small, poorly fitted or top-dose-only effect; cell line not stated here; note: nearly all actives have a fitted effect of over 65% in size
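Decision-based qHTS: stable cells, 24 h exposure to five compound concentrations, CCCP as control. Fixed cells stained for PINK1 plus nuclear, mitochondrial and cell markers, cytometer read.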
SW480 rerep = inducers of DNA re-replication in SW480 colon cancer cells; 340,000 compounds, 1.8% hits; SW480 DNA re-replication, Hoechst DNA content imaging, 48 h; AID 624297; Potency, µM (doses to about 46.1 µM), actives largely listed as activators; note: nearly all actives have a fitted effect of over 55% in size
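Readout is total intensity of Hoechst-stained nuclei, excited at 405 nm and collected at 500-530 nm. Compound treatment lasted 48 hr at 37 C in 5% CO2 before staining.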
ATXN2 expr inh = ATXN2 expression inhibition; 360,000 compounds, 0.72% hits; Potency, µM (top dose mostly 57 µM), actives largely listed as inhibitors; HEK-293 ATXN2-luciferase reporter, luminescence, 24 h; AID 1745845; note: nearly all actives have a fitted effect of over 55% in size
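qHTS (up to 57 uM final) was run with 24 h compound exposure of reporter cells at 37 °C. Each well was multiplexed: SteadyGlo luminescence measured ATXN2-luciferase expression after a fluorogenic Gly-Phe-AFC viability readout (25 uM final).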
S2 tox = reduces viability in counter-screen for ATXN expression inhibitors; S2 cells (HEK-293 line with an ATXN2-luciferase reporter) viability, CellTiter-Fluor protease fluorescence, 24 h; 400,000 compounds, 0.49% hits; Potency, µM (series often up to 56.7 µM), usual class: cytotoxic; note: nearly all actives have a fitted effect of over 40% in size
MCF10A rerep = inducers of DNA re-replication in MCF 10A breast cells. MCF 10A DNA re-replication, Hoechst nuclear intensity, 48 h. Potency, µM (doses to about 46.1 µM), most hits filed as activators. 350,000 compounds, 2.9% hits. AID 624296; note: nearly all actives have a fitted effect of over 50% in size
IL-1B inflam inh = inflammasome signaling inhibition, IL-1 beta readout | 360,000 compounds, 4.7% hits | activity change, % at 57.5 µM | THP-1 LPS/ATP IL-1B secretion, AlphaLISA, 16 h; stronger effect = lower value | AID 743279; in the data active = activity change below about -50%; inconclusive = mostly about -30% to -49%
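THP-1 cells pretreated 1 hr with compounds (up to 57.5 uM final), then stimulated with LPS (250 ng/mL final) plus ATP (1.25 mM final); secreted IL-1B measured by AlphaLISA after 16 hr, decreased signal indicating inhibition.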
Large screens that a line does not name were inactive; ! = not active in a repeat. An excerpt weighted towards active compounds, which were near 7.1% of everything screened. Unless noted, calls come from the whole dose curve; as a rule, active = well fitted curve in the direction sought with a large enough effect; inconclusive = small, poorly fitted or top-dose-only effect, or another doubt; inactive = no such curve, though single readings can be large; an effect the other way counts as inactive or inconclusive.

O=C(NC(Nc1nc2ccc([N+](=O)[O-])cc2s1)(C(F)(F)F)C(F)(F)F)c1ccccc1Cl	PINK1 modulator inconclusive, SW480 rerep inconclusive, ATXN2 expr inh inconclusive, S2 tox inconclusive, MCF10A rerep 20.6µM, IL-1B inflam inh -69.5
CC(=O)c1cccc(NC(=O)c2ccc(-c3ccccc3[N+](=O)[O-])o2)c1	S2 tox inconclusive, MCF10A rerep 18µM, IL-1B inflam inh inconclusive
N#C/C(=C/c1ccncc1)c1nc2ccccc2s1	MCF10A rerep inconclusive
COc1ccc2nc3cc(Cl)ccc3c(Nc3cc(C(C)C)c(O)cc3C)c2c1	SW480 rerep inconclusive, ATXN2 expr inh inconclusive, S2 tox inconclusive, MCF10A rerep inconclusive, IL-1B inflam inh -90
CCN1C(=S)N[C@@H](c2cccc(F)c2)C(C(=O)OC)=C1C	none
Cc1cccc(C(C)C)c1NC(=O)Cn1c(=O)oc2cc(S(=O)(=O)N3CCCC3)ccc21	none (no result: SW480 rerep, ATXN2 expr inh, S2 tox, MCF10A rerep, IL-1B inflam inh)
CC(C)Cc1nc2cc(NS(=O)(=O)N(C)C)cc(C(=O)N3CCSCC3)c2n1C	S2 tox inconclusive (no result: SW480 rerep, ATXN2 expr inh, MCF10A rerep, IL-1B inflam inh)
CCn1c(O)c(C2=c3ccccc3=NC2=O)c2cc(Br)ccc21	SW480 rerep inconclusive, MCF10A rerep 16µM, IL-1B inflam inh -64
Cc1ccc(C2(c3ccc(C)cc3)CC2C(=O)Nc2ccc([N+](=O)[O-])cc2O)cc1 (centres undefined)	PINK1 modulator inconclusive, ATXN2 expr inh 16µM, MCF10A rerep inconclusive, IL-1B inflam inh -73 (no result: S2 tox)
O=C(NCc1ccccc1)c1ccc(CN2CCC(Cc3ccccc3)CC2)cc1	none
CS(=O)(=O)N1CCN(c2ccc(NC(=O)c3ccc([N+](=O)[O-])o3)cc2)CC1	S2 tox inconclusive, MCF10A rerep 2.1µM, IL-1B inflam inh -97 (no result: ATXN2 expr inh)
CCOC(=O)c1cc2c(=O)n3ccccc3nc2n(CCOC)c1=NC(=O)c1c(-c2c(F)cccc2Cl)noc1C	SW480 rerep inconclusive, MCF10A rerep 18µM, IL-1B inflam inh -55
Cn1cnnc1Sc1ccc(/C=C/C(=O)c2ccc(O)cc2)cc1[N+](=O)[O-]	S2 tox 7.08µM, MCF10A rerep inconclusive, IL-1B inflam inh -101.4 (no result: ATXN2 expr inh)
C=CCn1c(-c2ccccc2)cc(SC)c(C#N)c1=O	none
CCCCCCCC/C=C\CCCCCCCC(=O)O	MCF10A rerep 29.9µM!
O=c1[nH]c2ccccc2c(O)c1-[n+]1ccccc1	MCF10A rerep inconclusive
NC(=S)c1cc2ccc(O)cc2oc1=O	SW480 rerep 10µM, MCF10A rerep 21µM (no result: S2 tox)
Cc1ccc(NC(=O)C(C)n2nnc3sc4c(c3c2=O)CCCC4)cc1Cl (centres undefined)	S2 tox inconclusive (no result: SW480 rerep, MCF10A rerep, IL-1B inflam inh)
O=C1CCN(CCc2ccccc2)CCN1[C@H](CSc1ccccc1)c1ccccc1	S2 tox inconclusive
O=C(CN1C(=O)NC2(CCCC2)C1=O)NC(c1ccccc1)c1ccccc1	SW480 rerep inconclusive, IL-1B inflam inh -82
Cc1ccc(C(=O)CSc2nnnn2-c2ccccc2)o1	MCF10A rerep 0.411µM
CC(C)Oc1ccc(CN2CCCC(CO)(Cc3ccccc3)C2)cc1CO (centres undefined)	IL-1B inflam inh -54
CCOc1ccc(CN2CCN(Cc3cc4c(cc3Cl)OCO4)CC2CCO)cc1 (centres undefined)	SW480 rerep inconclusive, IL-1B inflam inh -60.2
Cn1c(=O)c(=O)n(C)c2cc(N3CCCC3)c(NC(=O)c3ccc(C(C)(C)C)cc3)cc21	none (no result: SW480 rerep, MCF10A rerep, IL-1B inflam inh)
CCN=C1S/C(=C\c2ccc(O)c(OCC)c2)C(=O)N1CC	SW480 rerep inconclusive, MCF10A rerep inconclusive
CCOc1ccc(NC(=O)C2CCCN(c3nnc(-n4c(C)ccc4C)s3)C2)cc1 (centres undefined)	none (no result: SW480 rerep, ATXN2 expr inh, S2 tox, MCF10A rerep, IL-1B inflam inh)
Nc1cc(-c2ccc(Br)cc2)nn1S(=O)(=O)c1cccc2nsnc12	ATXN2 expr inh inconclusive, IL-1B inflam inh -65
Cc1cc(C)n(-c2ccc(C(=O)Nc3ccc(C)c(S(=O)(=O)N(C)C)c3)cc2)n1	IL-1B inflam inh -77.6
Cc1ccc(NS(=O)(=O)c2cccc(C(=O)NC3CCN(Cc4ccccc4)CC3)c2)cc1	S2 tox inconclusive, MCF10A rerep inconclusive (no result: IL-1B inflam inh)
Cc1ccc(NC(=O)c2cc(S(=O)(=O)N3CCCCC3)cs2)cc1	ATXN2 expr inh inconclusive, MCF10A rerep inconclusive, IL-1B inflam inh -73.4
Cc1c(CCC(=O)NCCc2ccccc2F)c(=O)oc2cc(O)ccc12	S2 tox inconclusive (no result: SW480 rerep, MCF10A rerep, IL-1B inflam inh)
COc1ccc(C(C)=O)c(O)c1	ATXN2 expr inh 15µM (no result: PINK1 modulator, SW480 rerep, S2 tox, MCF10A rerep, IL-1B inflam inh)
CN(C)c1ccc(CC(=O)N2CCCCC2c2cc(C(=O)Nc3cccc(C#N)c3)no2)cc1 (centres undefined)	none (no result: SW480 rerep, MCF10A rerep)
COc1ccc(C(=O)c2cn(Cc3ccccc3F)c3cc4c(cc3c2=O)OCCO4)cc1OC	S2 tox inconclusive (no result: SW480 rerep, MCF10A rerep, IL-1B inflam inh)
NC(c1csc(Nc2nccc(C(F)(F)F)n2)n1)C1CCCCC1 (centres undefined)	ATXN2 expr inh inconclusive, IL-1B inflam inh inconclusive (no result: SW480 rerep, MCF10A rerep)
CC1CC(C)(C)Nc2ccc(N=O)cc21 (centres undefined)	PINK1 modulator inconclusive, SW480 rerep 2.3µM, S2 tox inconclusive, MCF10A rerep 23µM, IL-1B inflam inh -105 (no result: ATXN2 expr inh)
O=C(NC1CCN(Cc2ccccc2)CC1)c1ccccc1	none (no result: ATXN2 expr inh)
CCOc1ccc(CCNC(=O)c2ccc3c(c2)N(Cc2ccccc2F)C(=O)c2ccccc2S3=O)cc1OCC (centres undefined)	none (no result: SW480 rerep, MCF10A rerep, IL-1B inflam inh)
CCCS(=O)(=O)c1nc(S(=O)(=O)c2ccc(C)cc2)c(NCCCOC(C)C)s1	none (no result: SW480 rerep, ATXN2 expr inh, S2 tox, MCF10A rerep, IL-1B inflam inh)
CC(C)OC(=O)CSc1nnc(COc2ccc([N+](=O)[O-])cc2)n1C	IL-1B inflam inh -97.7 (no result: S2 tox)
O=C(Cc1ccc(N2CCNC2=O)cc1)N1CCCC(Nc2cccc(F)c2)C1 (centres undefined)	SW480 rerep inconclusive, S2 tox inconclusive, MCF10A rerep 3.7µM (no result: ATXN2 expr inh)
O=C(O)c1ccccc1N=Nc1ccc(O)cc1	SW480 rerep 1.2µM, MCF10A rerep inconclusive
Cc1nc(SCC(=O)N2CCCc3ccccc32)c2oc3ccccc3c2n1	SW480 rerep 16µM, MCF10A rerep inconclusive
CCOC(=O)/C=C(\C)Sc1cc(O)c2ccccc2c1O	S2 tox inconclusive, MCF10A rerep inconclusive, IL-1B inflam inh -61.8 (no result: ATXN2 expr inh)
CC(C)NC(=O)c1cn(C2CCCN(C(=O)c3cc4ccccc4oc3=O)C2)nn1 (centres undefined)	none (no result: SW480 rerep, ATXN2 expr inh, MCF10A rerep, IL-1B inflam inh)
COc1ccc2c(c1)c(C(=O)N/N=C/c1ccc(O)c(O)c1)c(C)n2C	none
O=C(C=Cc1ccccn1)c1ccccc1O	PINK1 modulator inconclusive, SW480 rerep inconclusive, ATXN2 expr inh inconclusive, MCF10A rerep inconclusive, IL-1B inflam inh -94 (no result: S2 tox)
Cc1noc(-c2ccc(NCc3ccccc3)c([N+](=O)[O-])c2)n1	none (no result: SW480 rerep, MCF10A rerep, IL-1B inflam inh)
